# ± gives the standard deviation.
# System: MILI (PIWIL2) piRISC loaded with piRNA #1 (26 nt)
# Test: pre-steady-state target cleavage rate (min^-1); guide: piRNA #1 5'p-UGAGGUAGUAGGUUGUAUAGUAUCCA; MIWI and MILI are mouse PIWI proteins and EfPiwi is from a freshwater sponge; tags in brackets are library labels; higher = faster piRNA-guided slicing of the target
# Settings: auxiliary factor: 500 nM mouse GTSF1
# Outline: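 Active affinity-purified piRISC (1 nM) loaded with one synthetic guide was mixed with a transcribed, DNA-blocked target RNA library (0.1 nM), with or without 500 nM GTSF1 partner protein, in HEPES–potassium acetate buffer at 33 °C for 0–8 or 0–960 min. Uncleaved targets were sequenced, normalised to depth and to weakly complementary targets, and pooled across three trials, with k3 capped at 0.0001 min^-1. The pre-steady-state cleavage rate was determined with a burst-and-steady-state fit.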
row,Sequence,pre-steady-state target cleavage rate
1,GGAGACCUAUGAUAUCAACCUACUAACCUCA,0.00255 ± 0.0025
2,GGAGACCAUACUAUUCAACCUACUACCACA,0.189 ± 0.023
3,GGAGACCUAUCUAUACAACCUUCUACCUCA,0.00553 ± 0.0024
4,GGAGACGAUACUAUUGAACCUACUACCUCA,0.157 ± 0.016
5,GGAGACCUAUGAUUACAACCUACUACCUA,0.00393 ± 0.0024
6,GGAGACCUAACUAAACAACCUAGUACCUCA,0.0123 ± 0.0073
7,GGAGACCUAUGAUUACAUCCUACUAGCUCA,0.00651 ± 0.0025
8,GGAGACCUAUGAUAUGUACCUACAACCUGA,< 0.0001
9,GGAGACCUAUGAUUACAACCUACUAUCUCA,0.00332 ± 0.0022
10,GGAGUGGAUACUUUACAACCAACUACCUCA,0.00276 ± 0.0018
11,GGAGACCUAUGAUAACAACCUCCUACCUCA,0.00522 ± 0.0021
12,GGAGACCUAUGAAUACAACCUACUCACCUCA,0.004 ± 0.0026
13,GGAGACCUAUGUAUACAACCUACUACCUACA,0.0588 ± 0.0083
14,GGAGACCAUACUAAACAACCUACUAGCUCA,0.165 ± 0.03
15,GGAGACCUAUCUAUACAACCUACUGACCUCA,0.066 ± 0.012
16,GGAGACCUAACUAUACAACCUACUAACUCA,0.1 ± 0.03
17,GGAGACCUAUCUAUCCAACCUACUACCUCA,0.0742 ± 0.0096
18,GGAGACCUUACUAUACAACCUACAACCUCA,0.126 ± 0.016
19,GGAGACCAUACAAUACAAGCUACUACCUCA,0.205 ± 0.016
20,GGAGUGGAUAGAUUACAACCUACUACCUCA,0.0915 ± 0.01

row,Sequence,pre-steady-state target cleavage rate
1,GGAGACCAUAGUUUACAACCUACUACCUCA,0.0547 ± 0.0081
2,GGAGACCUAUGUAUACAACCUACUACCCCA,0.045 ± 0.011
3,GGAGACCUAUGAUAUCAAGCUACUACCACA,0.00606 ± 0.0028
4,GGAGACCUUACAAUACAACCUACUAGCUCA,0.103 ± 0.013
5,GGAGACCUAACUAUACAACCUACUAGCACA,0.00779 ± 0.0065
6,GGAGACCUAUGUAUACAACCUAUUACCUCA,0.0697 ± 0.0079
7,GGAGACCUAACUAUACAACCUAGCUACCUCA,0.0209 ± 0.008
8,GGAGACCAUACUAUACAACCUAGUACCACA,0.00768 ± 0.0041
9,GGAGACCUAUGUAUUCAACCUACUACCUCA,0.0588 ± 0.0091
10,GGAGACCUUACUUUACAACCUACUUCCUCA,0.0347 ± 0.011
11,GGAGACCUAAGUAUUCAACCUACUACCUCA,0.0617 ± 0.0092
12,GGAGUGGAUACUAUAGUACCUACUACCUCA,0.161 ± 0.012
13,GGAGACCUAACUAUUCAACCUACUUCCUCA,0.0529 ± 0.018
14,GGAGACCUUACUAAACAACCUACUACCACA,0.128 ± 0.017
15,GGAGACCUAUGUAUACAAGCUACUUCCUCA,0.101 ± 0.013
16,GGAGACCUUACUAUACUUCCUACUACCUCA,0.127 ± 0.011
17,GGAGACCAUACUAUAGAACCUACUACCUGA,0.00906 ± 0.0046
18,GGAGACCUAUGAUAACAACCUACUACCUUCA,0.00428 ± 0.0025
19,GGAGACCUUACAAUAGAACCUACUACCUCA,0.0823 ± 0.01
20,GGAGACCUUACUAUACAUCCUACAACCUCA,0.214 ± 0.019
